{"source": "PubChem BioAssay (NCATS)", "note": "Inconclusive results are not listed. Values without a mark were called inactive. The source made the active and inactive calls. Unless noted, calls follow the shape of the dose curve; as a rule, active = well fitted inhibition curve with a large enough effect; inconclusive = small, poorly fitted or top-dose-only effect; inactive = no such curve, though single readings can be large or run the other way.", "data": [{"test_system": "not listed separately", "assay": "Natriuretic polypeptide receptor (hNpr1) antagonism - Pilot counterscreen GloSensor control cell line (AID 1347045; calls by dose curve; also: % is scaled to controls: 0 for no effect and ±100 for the full control effect)", "conditions": "HEK293 cGMP GloSensor cells, SNP-stimulated luminescence, 20 min; series mostly up to 38.3 µM; activity change, negative = inhibition: at the top concentration", "procedure,_shortened": "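HEK293 cells carrying the GloSensor cGMP sensor (GIP/pGS-40F) were loaded with 2% GloSensor reagent for 2 h, exposed to compounds for 30 min, and then stimulated with 50 uM sodium nitroprusside for 20 min at room temperature.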", "units": {"activity change, negative = inhibition": "%"}, "values": [{"smiles": "O=C(Nc1nc2ccccc2n1CCN1CCOCC1)c1cccc([N+](=O)[O-])c1", "activity change, negative = inhibition": 1.87}, {"smiles": "CNC[C@H](O)c1cccc(O)c1", "activity change, negative = inhibition": 8.53}, {"smiles": "OC(CCN1CCCCC1)(c1ccccc1)C1CC2C=CC1C2", "note": "(configuration not stated)", "activity change, negative = inhibition": 10.5}, {"smiles": "Cc1cn[nH]c1", "activity change, negative = inhibition": 0.0177}, {"smiles": "NC(=O)c1cnccn1", "activity change, negative = inhibition": 5.77}, {"smiles": "Nc1nc2ccc(OC(F)(F)F)cc2s1", "activity change, negative = inhibition": -10.6}, {"smiles": "C1COC(NC(C2CC2)C2CC2)=N1", "activity change, negative = inhibition": -2.93}, {"smiles": "Clc1cccc(Cl)c1NC1=NCCN1", "activity change, negative = inhibition": -25.1}, {"smiles": "NC(N)=NC(=O)c1nc(Cl)c(N)nc1N", "activity change, negative = inhibition": 1.67}, {"smiles": "Cc1ccccc1C(OCCN(C)C)c1ccccc1", "note": "(configuration not stated)", "activity change, negative = inhibition": -0.691}]}, {"target": "Atrial natriuretic peptide receptor 2 (Homo sapiens) (UniProt P20594)", "sequence (P20594 whole entry, looked up)": "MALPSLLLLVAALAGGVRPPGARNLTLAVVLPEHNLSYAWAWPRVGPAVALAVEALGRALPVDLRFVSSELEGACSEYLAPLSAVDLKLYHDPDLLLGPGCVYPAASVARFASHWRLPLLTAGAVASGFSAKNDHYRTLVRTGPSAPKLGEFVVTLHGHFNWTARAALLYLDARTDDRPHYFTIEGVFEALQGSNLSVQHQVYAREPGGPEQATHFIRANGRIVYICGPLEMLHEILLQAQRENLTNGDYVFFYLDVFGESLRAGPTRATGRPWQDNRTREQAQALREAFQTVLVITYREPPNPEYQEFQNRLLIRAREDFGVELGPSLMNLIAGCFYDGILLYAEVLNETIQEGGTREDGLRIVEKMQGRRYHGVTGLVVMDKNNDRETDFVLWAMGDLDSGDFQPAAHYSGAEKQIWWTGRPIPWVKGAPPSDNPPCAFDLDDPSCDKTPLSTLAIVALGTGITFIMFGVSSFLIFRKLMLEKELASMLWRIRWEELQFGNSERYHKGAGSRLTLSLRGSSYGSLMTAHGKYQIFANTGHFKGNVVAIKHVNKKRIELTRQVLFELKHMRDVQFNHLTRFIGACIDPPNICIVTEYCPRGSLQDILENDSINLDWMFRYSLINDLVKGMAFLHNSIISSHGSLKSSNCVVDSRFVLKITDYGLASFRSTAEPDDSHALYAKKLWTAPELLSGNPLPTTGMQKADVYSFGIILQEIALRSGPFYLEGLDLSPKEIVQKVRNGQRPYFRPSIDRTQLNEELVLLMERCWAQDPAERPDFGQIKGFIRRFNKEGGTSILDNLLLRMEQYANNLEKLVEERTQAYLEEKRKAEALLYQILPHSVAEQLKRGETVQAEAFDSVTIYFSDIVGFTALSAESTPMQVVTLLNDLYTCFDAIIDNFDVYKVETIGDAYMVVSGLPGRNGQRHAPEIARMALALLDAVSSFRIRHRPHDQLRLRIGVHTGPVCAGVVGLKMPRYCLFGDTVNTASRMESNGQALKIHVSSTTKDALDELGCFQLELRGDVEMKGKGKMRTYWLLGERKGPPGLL", "assay": "Natriuretic polypeptide receptor (hNpr2) antagonism - Pilot subtype selectivity assay (AID 1347050; calls by dose curve; also: % is scaled to controls: 0 for no effect and ±100 for the full control effect)", "conditions": "NPR2-expressing cells, cGMP antagonist-mode read-out; series mostly up to 38.3 µM; activity change, negative = inhibition: at the top concentration", "procedure,_shortened": "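HEK293 cells expressing hNpr2 and a GloSensor cGMP luciferase sensor, 1500/well, preloaded 2 h with 2% GloSensor reagent, compound 30 min, then 1 nM hNppC for 20 min. Antagonism from luminescence after versus baseline pre-read; LOPAC in 1:5 titrations.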", "units": {"activity change, negative = inhibition": "%"}, "values": [{"smiles": "CNC[C@H](O)c1cccc(O)c1", "activity change, negative = inhibition": 3.41}, {"smiles": "OC(CCN1CCCCC1)(c1ccccc1)C1CC2C=CC1C2", "note": "(configuration not stated)", "activity change, negative = inhibition": 5.79}, {"smiles": "Cc1cn[nH]c1", "activity change, negative = inhibition": 0.394}, {"smiles": "NC(=O)c1cnccn1", "activity change, negative = inhibition": -2.01}, {"smiles": "Nc1nc2ccc(OC(F)(F)F)cc2s1", "activity change, negative = inhibition": -15.8}, {"smiles": "C1COC(NC(C2CC2)C2CC2)=N1", "activity change, negative = inhibition": 0.392}, {"smiles": "Clc1cccc(Cl)c1NC1=NCCN1", "activity change, negative = inhibition": -14.7}, {"smiles": "NC(N)=NC(=O)c1nc(Cl)c(N)nc1N", "activity change, negative = inhibition": 0.669}, {"smiles": "Cc1ccccc1C(OCCN(C)C)c1ccccc1", "note": "(configuration not stated)", "activity change, negative = inhibition": -14}]}, {"test_system": "not listed separately", "assay": "NS1 protein of Zika virus - qHTS assay to identify small molecule inhibitors in human HEK 293 cells (AID 1347053);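 also: plate controls were infected untreated cells for no effect and uninfected cells for full effect; nearly all actives have a fitted effect of over 55% in size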", "conditions": "HEK293 ZIKV MR766 infection, NS1 TR-FRET, 24 h; series mostly up to 46.1 µM; activity change, negative = inhibition: at the top concentration", "procedure,_shortened": "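HEK 293; 20 h pre-culture, 37 C/5% CO2; cpd 1 h pre-infection; ZIKV MR766, MOI = 0.5, 24 h, 37 C; TR-FRET NS1 readout (two anti-NS1 Abs); norm. to no-virus vs infected.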", "units": {"activity change, negative = inhibition": "%"}, "values": [{"smiles": "O=C(Nc1nc2ccccc2n1CCN1CCOCC1)c1cccc([N+](=O)[O-])c1", "Potency": "inactive"}, {"smiles": "CNCc1ccc(-c2[nH]c3cc(F)cc4c3c2CCNC4=O)cc1", "activity change, negative = inhibition": 6.8}, {"smiles": "C[C@@H]1CN(Cc2ccc(F)cc2)[C@@H](C)CN1C(=O)c1cc2c(C(=O)C(=O)N(C)C)cn(C)c2cc1Cl", "activity change, negative = inhibition": 2.68}, {"smiles": "CN(C)C(=O)c1ccc(S(=O)(=O)c2ccc(NC(=O)[C@@](C)(O)C(F)(F)F)c(Cl)c2)cc1", "activity change, negative = inhibition": 0.769}, {"smiles": "Cc1ccc(NC(=O)c2cccc(C(C)(C)C#N)c2)cc1Nc1ccc2ncn(C)c(=O)c2c1", "activity change, negative = inhibition": -1.78}, {"smiles": "CNC[C@H](O)c1cccc(O)c1", "Potency": "inactive"}, {"smiles": "Cc1ccc(-n2nc(C(C)(C)C)cc2NC(=O)Nc2ccc(OCCN3CCOCC3)c3ccccc23)cc1", "activity change, negative = inhibition": 1.28}, {"smiles": "O=C(c1cc(Cc2n[nH]c(=O)c3ccccc23)ccc1F)N1CCN(C(=O)C2CC2)CC1", "activity change, negative = inhibition": -15.7}, {"smiles": "CCc1cncnc1N1CCN(Cc2nc3ccc(C(F)(F)F)cc3[nH]2)CC1", "activity change, negative = inhibition": 0}, {"smiles": "OC(CCN1CCCCC1)(c1ccccc1)C1CC2C=CC1C2", "note": "(configuration not stated)", "Potency": "inactive"}, {"smiles": "Cc1cn[nH]c1", "Potency": "inactive"}, {"smiles": "Cn1cnc2c(F)c(Nc3ccc(Br)cc3Cl)c(C(=O)NOCCO)cc21", "activity change, negative = inhibition": 4.02}, {"smiles": "COc1ccc(CCN2CCN(CCCc3ccccc3)CC2)cc1OC", "activity change, negative = inhibition": -1.04}, {"smiles": "OCCn1cc(-c2cnc3nnn(Cc4ccc5ncccc5c4)c3n2)cn1", "activity change, negative = inhibition": 5.29}, {"smiles": "NC(=O)c1ccc(-c2nc(-c3ccc4c(c3)OCCO4)c(-c3ccccn3)[nH]2)cc1", "activity change, negative = inhibition": 10.7}, {"smiles": "COc1cc(Nc2ncc3c(n2)-c2ccc(Cl)cc2C(c2c(F)cccc2OC)=NC3)ccc1C(=O)O", "activity change, negative = inhibition": 2.08}, {"smiles": "CNC(=O)c1ccc(C)c(-n2c(C)cc(OCc3ccc(F)cc3F)c(Br)c2=O)c1", "activity change, negative = inhibition": 4.14}, {"smiles": "COc1ccc(CC2=NN3C([C@@H](CCc4ccccc4)[C@@H](C)O)=NC(C)C3C(=O)N2)cc1OC", "note": "(some centres not stated)", "activity change, negative = inhibition": 3.12}, {"smiles": "NC(=O)c1cnccn1", "Potency": "inactive"}, {"smiles": "Nc1nc2ccc(OC(F)(F)F)cc2s1", "Potency": "inactive"}, {"smiles": "CCOC(=O)N[C@@H]1CC[C@@H]2[C@@H](C1)C[C@H]1C(=O)O[C@H](C)[C@H]1[C@@H]2C=Cc1ccc(-c2cccc(F)c2)cn1", "activity change, negative = inhibition": -13.9}, {"smiles": "CCCS(=O)(=O)Nc1ccc(F)c(C(=O)c2c[nH]c3ncc(-c4ccc(Cl)cc4)cc23)c1F", "activity change, negative = inhibition": 1.2}, {"smiles": "C1COC(NC(C2CC2)C2CC2)=N1", "Potency": "inactive"}, {"smiles": "CCC(C)(C)C(=O)O[C@H]1C[C@@H](C)C=C2C=C[C@H](C)[C@H](CC[C@@H]3C[C@@H](O)CC(=O)O3)[C@H]21", "Potency": "inactive"}, {"smiles": "OCCC#Cc1nc(-c2ccc(F)cc2)c(-c2ccncc2)n1CCCc1ccccc1", "activity change, negative = inhibition": 1.79}, {"smiles": "Clc1cccc(Cl)c1NC1=NCCN1", "Potency": "inactive"}, {"smiles": "N#CC[C@H](C1CCCC1)n1cc(-c2ncnc3[nH]ccc23)cn1", "activity change, negative = inhibition": 3.62}, {"smiles": "Cc1ccnc(NS(=O)(=O)c2ccc(NC(=O)Nc3ccc(S(=O)(=O)Nc4nccc(C)n4)cc3)cc2)n1", "activity change, negative = inhibition": -17.8}, {"smiles": "NC(N)=NC(=O)c1nc(Cl)c(N)nc1N", "Potency": "inactive"}, {"smiles": "CC[C@H](Nc1ncnc2nc[nH]c12)c1nc2cccc(F)c2c(=O)n1-c1ccccc1", "activity change, negative = inhibition": 3.09}, {"smiles": "Cc1ccccc1C(OCCN(C)C)c1ccccc1", "note": "(configuration not stated)", "Potency": "inactive"}]}, {"target": "Tyrosine-protein phosphatase non-receptor type substrate 1 (Homo sapiens) + Leukocyte surface antigen CD47 (Homo sapiens) (UniProt P78324+Q08722)", "sequence (P78324 whole entry, looked up)": "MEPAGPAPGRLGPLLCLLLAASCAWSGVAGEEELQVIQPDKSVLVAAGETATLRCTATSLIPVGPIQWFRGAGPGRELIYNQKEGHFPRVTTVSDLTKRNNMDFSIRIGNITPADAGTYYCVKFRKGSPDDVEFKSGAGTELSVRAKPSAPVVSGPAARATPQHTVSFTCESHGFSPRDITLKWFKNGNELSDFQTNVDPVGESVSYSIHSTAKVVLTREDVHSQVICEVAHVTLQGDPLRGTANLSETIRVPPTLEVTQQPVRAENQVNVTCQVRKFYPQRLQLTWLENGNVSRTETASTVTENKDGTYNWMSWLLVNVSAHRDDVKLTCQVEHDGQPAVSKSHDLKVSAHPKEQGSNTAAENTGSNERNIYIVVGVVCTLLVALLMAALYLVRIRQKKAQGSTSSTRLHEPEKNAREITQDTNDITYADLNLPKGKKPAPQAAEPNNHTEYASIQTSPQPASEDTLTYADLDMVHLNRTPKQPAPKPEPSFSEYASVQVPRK", "sequence (Q08722 whole entry, looked up)": "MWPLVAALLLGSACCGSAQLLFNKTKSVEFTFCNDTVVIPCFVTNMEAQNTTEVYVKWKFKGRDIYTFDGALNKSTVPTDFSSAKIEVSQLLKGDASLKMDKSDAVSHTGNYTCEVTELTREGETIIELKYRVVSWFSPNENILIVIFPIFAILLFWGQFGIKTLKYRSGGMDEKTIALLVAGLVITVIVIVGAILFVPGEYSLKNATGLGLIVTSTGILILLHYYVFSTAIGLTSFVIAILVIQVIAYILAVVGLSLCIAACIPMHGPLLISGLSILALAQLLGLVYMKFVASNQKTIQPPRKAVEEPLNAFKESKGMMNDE", "assay": "CD47-SIRPalpha protein protein interaction - LANCE assay qHTS validation (AID 1347057; active = well fitted curve in the direction sought with a large enough effect in the signal ratio, with a control signal flat, not every such curve was filed as active; the % refers to the signal ratio; also: 0% is about no effect)", "conditions": "Recombinant CD47-His / biotin-SIRPalpha, TR-FRET ratio; series mostly up to 38.3 µM; activity change, negative = inhibition: at the top concentration", "procedure,_shortened": "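First, His-tagged CD47 and Eu-labelled anti-His antibody met the compound for 30 min; next, site-specifically biotinylated SIRPalpha was added for 30 min; finally streptavidin-APC was added before reading the TR-FRET ratio.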", "units": {"activity change, negative = inhibition": "%"}, "values": [{"smiles": "O=C(Nc1nc2ccccc2n1CCN1CCOCC1)c1cccc([N+](=O)[O-])c1", "activity change, negative = inhibition": -0.741}, {"smiles": "CNC[C@H](O)c1cccc(O)c1", "activity change, negative = inhibition": 1.01}, {"smiles": "CCc1cncnc1N1CCN(Cc2nc3ccc(C(F)(F)F)cc3[nH]2)CC1", "activity change, negative = inhibition": -1.45}, {"smiles": "OC(CCN1CCCCC1)(c1ccccc1)C1CC2C=CC1C2", "note": "(configuration not stated)", "activity change, negative = inhibition": 1.06}, {"smiles": "Cc1cn[nH]c1", "activity change, negative = inhibition": 0.968}, {"smiles": "NC(=O)c1cnccn1", "activity change, negative = inhibition": 0.0233}, {"smiles": "Nc1nc2ccc(OC(F)(F)F)cc2s1", "activity change, negative = inhibition": 1.34}, {"smiles": "Cc1cc2c(C(C)C)c(O)c(O)c(C=O)c2c(O)c1-c1c(C)cc2c(C(C)C)c(O)c(O)c(C=O)c2c1O", "activity change, negative = inhibition": -0.0359}, {"smiles": "C1COC(NC(C2CC2)C2CC2)=N1", "activity change, negative = inhibition": 1.85}, {"smiles": "Clc1cccc(Cl)c1NC1=NCCN1", "activity change, negative = inhibition": 2.25}, {"smiles": "NC(N)=NC(=O)c1nc(Cl)c(N)nc1N", "activity change, negative = inhibition": 0.319}, {"smiles": "Cc1ccccc1C(OCCN(C)C)c1ccccc1", "note": "(configuration not stated)", "activity change, negative = inhibition": 2.01}]}]}
